The list is not random: actives were taken first. Their share in the collection is about 2.7%.
MPTP block: permeability transition pore inhibition; isolated mouse mitochondria, Ca2+ swelling absorbance, 30 min; inhibition, % at 10 µM; 360,000 compounds, 1.4% hits;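 active means inhibition of 50% or more, scaled per plate between neutral and stimulator controls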;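 further: 0% = DMSO wells given calcium and 100% = 1 mM EGTA wells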
TAG inh: reduces triacylglycerol accumulation in H9c2 cells | Nile Red lipid (TAG) fluorescence; cells loaded with 200 µM oleic acid | inhibition, % at 12.5 µM | 230,000 compounds, 0.66% hits | AID 651582;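 active means pattern-corrected inhibition of lipid staining of at least 50% with the nuclear-stain viability signal not falling by more than 50%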;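 further: 0% = DMSO wells and 100% = triacsin C control wells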
aDG glyco act: alpha-DG glycosylation activation; Pro5-aDG cells, alpha-DG glycosylation AlphaScreen (IIH6); 0% Pro5, 100% B10-LARGE cell signal; activation, % at 10 µM; 360,000 compounds, 0.22% hits; AID 624168;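 active means activation of at least 8% versus controls, or a plate z-score of at least 8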;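 further: Pro5 are CHO cells carrying HIG-tagged alpha-DG that lacks glycosylation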
NadD block: NadD (S. aureus) enzyme inhibition; purified NadD enzyme, colorimetric absorbance read-out; inhibition, % at 20 µM; 360,000 compounds, 0.78% hits; AID 602399; in the data active means inhibition above about 26%
NadD inh conf: confirmation of Staphylococcus aureus NadD inhibitors | shares compounds with NadD block | purified S. aureus NadD, colorimetric enzyme assay | inhibition, % at 20 µM | 2,000 compounds, 13% hits | AID 624309; in the data active means inhibition mostly above about 42%, no sharp cut-off; inactive means mostly below about 42%
MPTP counter: Rhodamine 123 counter-screen of mitochondrial pore hits. isolated mitochondria, membrane potential, Rhodamine 123 fluorescence. shares compounds with MPTP block. 5,000 compounds, 78% hits. inhibition, % at 10 µM; in the data active means inhibition above about 22%;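 further: 0% = DMSO vehicle and 100% = positive control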
MPTP swell DR: dose response confirmation of mitochondrial permeability transition pore inhibitors. shares compounds with MPTP block. isolated mitochondria swelling, absorbance. IC50, µM. 780 compounds, 58% hits. AID 651561; in the data active means IC50 below about 20 µM
MPTP cs DR: MPTP inhibitor counter-screen activity, dose response. IC50, µM. isolated mitochondria counterscreen, fluorescence read-out. shares compounds with MPTP block. AID 651564. 780 compounds, 49% hits; in the data active means IC50 below about 80 µM
An asterisk follows results filed as active; x = no result shown.

SMILES	MPTP block	TAG inh	aDG glyco act	NadD block	NadD inh conf	others
O=C(CF)NC(NC(=S)Nc1cccc([N+](=O)[O-])c1)C(Cl)(Cl)Cl (stereo not drawn)	79.0*	-8.9	0.2	-0.4	x	MPTP counter=92.3*
Nc1c(C(=O)OCc2ccccc2)c2nc3ccccc3nc2n1Cc1cccs1	21.4	20.4	0.4	30.2*	23.4
CCOC(=O)[C@]12Cc3ccccc3[C@H]1N(CCC(=O)OC)C(=O)c1cc(OC)ccc12	-2.4	x	0.4	10.7	x
CCC(C)c1cnc(CC(C)C)c(=O)n1O (stereo not drawn)	-1.2	x	-0.2	1.3	x
CCCCCCn1c(=O)c(C(=O)Nc2c(C)n(C)n(-c3ccccc3)c2=O)c(O)c2ccccc21	2.7	1.6	0.1	32.1*	7.2
CCOC(=O)[C@]12Cc3ccc4ccccc4c3[C@H]1N(Cc1ccccc1)C(=O)c1ccccc12	-0.3	x	0.8	12.0	x
O=c1[nH]c2ccccc2n1C1CCN(C(c2ccccc2OC(F)(F)F)c2nnnn2-c2ccc3c(c2)OCCO3)CC1 (stereo not drawn)	-1.4	x	-0.5	28.9*	10.7
O=C(CCc1ccccc1)N1Cc2cc(N3CCCCC3)ccc2-n2nncc2C1	-0.1	x	-0.6	-4.7	x
COC1C(OC(=O)c2ccc(C)[nH]2)C(O)C(Oc2ccc3c(O)c(NC(=O)c4ccc(O)c(CC=C(C)C)c4)c(=O)oc3c2Cl)OC1(C)C (stereo not drawn)	-0.4	x	0.0	31.4*	50.4*
CCCCn1c(NS(=O)(=O)c2ccccc2)c(C(=O)OCC)c2nc3ccccc3nc21	59.4*	x	2.0	16.0	x	MPTP counter=49.9*
CCOC(=O)[C@]12Cc3cc(OC)ccc3[C@H]1N(C1CCCCC1)C(=O)c1ccccc12	-2.4	x	-0.1	7.8	x
CCCCCn1c(=O)c(C(=O)Nc2ccccc2)c(O)c2ccccc21	8.6	x	0.1	3.3	x
Cc1ccccc1-c1ccc2c(c1)C1c3c(-c4ccccc4)nnn3-c3ccccc3C(=O)N1CC2 (stereo not drawn)	0.5	x	-0.1	26.8	x
Cc1ccccc1C(O)(Cc1ccccc1)C1CN2CCC1CC2 (stereo not drawn)	61.8*	24.0	1.0	-5.2	x	MPTP counter=-7.3;MPTP swell DR=16.5*;MPTP cs DR=>80
Cc1ccc(C(O)(c2ccc(C)c(C)c2)C2CN3CCC2CC3)cc1C (stereo not drawn)	1.4	x	0.4	-10.6	x
C=C1C(=O)OC2CCN3CC=C(COC(=O)C(C)(O)C4(CO4)C1C)C23 (stereo not drawn)	0.1	x	0.0	-1.4	x
CCN(CCNc1ccc([N+](=O)[O-])c2cccnc12)S(=O)(=O)c1ccccc1	4.4	x	-0.2	-1.2	x
COc1ccc(NC(=S)NC(NC(=O)CF)C(Cl)(Cl)Cl)cc1[N+](=O)[O-] (stereo not drawn)	-2.7	8.9	0.0	-2.4	x
COc1cccc(C(c2nnnn2-c2ccc3c(c2)OCCO3)N2CCC(n3c(=O)[nH]c4ccccc43)CC2)c1OC (stereo not drawn)	-0.6	x	-0.5	13.6	x
CSCCC(c1nnnn1C(C)(C)C)N1CCC2(CC1)C(=O)NCN2c1ccccc1 (stereo not drawn)	0.2	x	-0.3	-2.2	x
CN(Cc1cccc(-c2ccncc2)c1)C(=O)Oc1ccc([N+](=O)[O-])cc1	24.5	x	1.0	-3.8	x
CN(C)CCOc1ccc(/C(=C(/CCCl)c2ccccc2)c2ccccc2)cc1	105.9*	7.8	0.4	-0.3	x	MPTP counter=-15.6;MPTP swell DR=6.66*;MPTP cs DR=41.1*
Cc1c(NS(=O)(=O)c2ccccc2)ccc([N+](=O)[O-])c1Cl	97.5*	-13.9	0.1	-2.2	x	MPTP counter=89.9*
C/C(=N\NC(N)=S)C1=CCC2C3CC[C@H]4CC(O)CC[C@]4(C)C3CC[C@]12C (stereo partly drawn)	65.0*	x	0.1	36.4*	11.8	MPTP counter=14.3;MPTP swell DR=18.4*;MPTP cs DR=22*
O=c1[nH]c2ccccc2n1C1CCN(C(c2ccccc2)c2nnnn2-c2ccc3c(c2)OCCO3)CC1 (stereo not drawn)	-0.6	x	-0.5	31.2*	9.0
Cc1ccc2c(c1Cl)NC(C(=O)O)C1CC(Sc3ccccc3[N+](=O)[O-])C(Cl)C21 (stereo not drawn)	9.9	5.2	0.1	35.7*	31.1

Compound activity: PubChem, Sanford-Burnham Center for Chemical Genomics
